# Assay results as given in PubChem BioAssay (NCI).
# The panel holds about 83,000 compounds, 20% with a hit somewhere; the sample as a whole holds those more often.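 Growth was measured after 48 h exposure to one concentration of compound in 96-well plates. Values under 10 count as active.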 Values without a mark were called inactive. Activity calls are given as the source filed them.
# Tested on: SK-OV-3 ovarian
# Assay: NCI-60 one-dose screen, 48 h (100 = growth as untreated, 0 = no growth, -100 = all killed)
# Conditions: 10 µM unless noted
row,Structure (SMILES),growth
1,O=S(=O)(NCCCNc1cc(-c2cn(-c3ccccc3)nc2-c2cccc(O)c2)ccn1)c1ccc(Cl)cc1,33.1%
2,COc1ccc(-c2nc3sccn3c2-c2ccnc(NCCCNS(=O)(=O)c3ccc(C)cc3)n2)cc1,56.1%
3,O=C1c2ccccc2C(=O)c2c1oc1oc3c(c(=O)c21)c(=O)n(-c1ccccc1)c1ccccc31,67.3%
4,C#CCC1(c2ccc(F)c(F)c2)NS(=O)(=O)c2ccccc21 (centres undefined),96.9%
5,Cc1nc(Nc2cccnc2)sc1C(=O)/C=C/c1ccc(F)cc1,71.6%
6,CCC#CC[C@H]1C/C=C2/C(=O)C=C[C@@H]2C/C=C\CCCC(=O)O1,26.5%
7,CNC(=O)Cc1nc(-c2cccc(NS(=O)(=O)c3c(F)cccc3F)c2F)c(-c2ccnc(Nc3ccccc3)n2)s1,29.9%
8,CC(=O)Nc1ccc2c(c1)/C(=C\C=C/c1ccc([N+](C)(C)C)cc1)c1ccccc1-2,70.2%
9,COc1cc(OC)cc(-c2n[nH]nc2-c2ccc3c(c2)OCO3)c1,16.3%
10,O=C1CCC/C=C\C[C@H]2C=CC(=O)/C2=C/C[C@H](C/C=C\CC(F)(F)F)O1,-7.52% (active)
11,O=C(Nc1cccc(Cl)c1)c1cc([N+](=O)[O-])ccc1O,59.8%
12,O=C1N=C(c2c(-c3[nH]c(=O)c4ccc(Br)cc4c3O)c(O)c3ccccc3c2O)C(=O)c2cc(Br)ccc21,-32.6% (active)
13,COc1cc(-n2nc(C(=O)Nc3ccc(C(=O)O)cc3)nc2-c2ccccc2)cc(OC)c1OC,64.3%
14,COc1ccc(OC)c(-c2ccc(-c3ccccc3N)c3[nH]c4ccccc4c23)c1,88.6%
15,COc1ccc(S(=O)(=O)Nc2cc(/C=C\c3cc(OC)c(OC)c(OC)c3)cc(OC)c2OC)cc1OC,17.1%
16,Cc1cc(NC(=O)COC(=O)c2sc3cc(F)ccc3c2Cl)no1,111%
17,Nc1c(C(=O)Nc2cccc(C(F)(F)F)c2)sc2nc3c(cc12)C(O)CCC3 (centres undefined),25.7%
18,CC(=O)C1CCC(C)=CC1=O (centres undefined),100%
19,COc1ccc(-c2nc3sccn3c2-c2ccnc(NCCCNS(=O)(=O)c3ccc(F)cc3)n2)cc1,39.5%
20,COc1cc(-c2csc(NC(=O)Nc3ccc(Cl)cc3Cl)n2)cc(OC)c1OC,55.5%

row,Structure (SMILES),growth
1,CCSc1nnc(Nc2ccc(C(C)C)cc2)s1,104%
2,CCOC(=O)CC/C(C)=N\Nc1ccc([N+](=O)[O-])cc1,57.8%
3,Cc1ccc2c(c1)C(=O)C(c1c(-c3[nH]c(=O)c4ccc(C)cc4c3O)c(O)c3ccccc3c1O)=NC2=O,44%
4,CN(C)CCCNC(=O)C(c1ccccc1)c1ccccc1,112%
5,COc1ccc(-c2nnc(COc3ccc(NC(=O)Nc4ccc(Cl)c(C(F)(F)F)c4)cc3F)o2)cc1,22.1%
6,O=c1oc2cc(OS(=O)(=O)c3ccc(F)cc3)ccc2c2c1CCCCC2,95.9%
7,Nc1nc(-c2ccccc2)cs1,99.4%
8,COc1ccc(C(=O)/C=C/c2cccc([N+](=O)[O-])c2)c(OC)c1,77%
9,C=CCOc1cccc(/C=C/C(=O)c2sc(Nc3cccnc3)nc2C)c1,88.5%
10,Cc1cc(Nc2nc(C(=O)Nc3ccccc3)nc3ccccc23)n[nH]1,39.3%
11,CC1CCN(C(=O)CSc2nc3sc4c(c3c(=O)[nH]2)CCCC4)CC1,103%
12,COc1ccc(-c2nc(-c3nc4ccc(F)cc4[nH]3)cc3c2[nH]c2ccccc23)cc1,87%
13,CC/C=C\C[C@H](O)C/C=C1/C(=O)C(Cl)=C[C@@H]1C/C=C\CCCC(=O)O,99.7%
14,O=c1[nH]c2ccccc2cc1-c1nnc(Cc2ccccc2)o1,92.8%
15,COc1ccc(C2CC(c3cccs3)=NN2c2ccc(S(=O)(=O)NC(=O)Nc3ccc(C)cc3)cc2)cc1 (centres undefined),78.3%
16,CCSc1nnc(NC(=O)COc2ccc(Cl)cc2C)s1,93.5%
17,COc1ccc(Cn2c(SC)nc(=O)n(Cc3ccc(Cl)cc3)c2=O)cc1,106%
18,O=C(Nc1ccc(Br)c(Cl)c1)c1cc(F)ccc1O,3.58% (active)
19,O=C(CCl)NCCNc1nccc(Nc2ccc(S(=O)(=O)Nc3ccccn3)cc2)n1,61.9%
